Screening results (PubChem)
HCMV antiviral – blocks human cytomegalovirus replication | HFF cells, HCMV-luciferase reporter, 72 h; active compounds read low | 4.5% of 410,000 active | AID 1259415 | activity change, negative = inhibition, % at 57.5 µM; in the data active = activity change below about -60%; inconclusive = no clear call, values can overlap the other calls; inactive = above about -39%
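Two compound doses tested in HFFs infected with HCMV-luciferase, MOI 1 PFU/cell, 72 h at 37C. Lysate luminescence read with OneGlo; data normalized against buffer-only and 10uM Salinomycin inhibitor controls.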
MARV entry inh – inhibitors of Marburg virus binding or cell entry; Marburg virus pseudotyped entry inhibition, cell reporter; Potency, µM (highest dose often 37.8 µM), for inactives: at the top dose activity change, negative = inhibition, hits mostly inhibitors; 1.8% of 300,000 active; AID 540276; calls by dose curve; tested in HEK293 cells; note: potency is the fitted concentration of half-maximal effect
HCV inhibitor – blocks hepatitis C virus; AID 651820; 3.4% of 340,000 active; Huh7.5.1 HCVcc-Cre infection, luciferase reporter, 44 h; Potency, µM (highest dose often 41.8 µM), for inactives: at the top dose activity change, negative = inhibition, most hits filed as inhibitors; note: potency is the fitted concentration of half-maximal effect
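Cells seeded at 1,000/well and cultured 4 h, then compounds added followed by HCVcc-Cre virus (~0.5 moi). After 44 h further culture, luciferase substrate was added, plates held 15 min at room temperature, and luminescence read for 15 sec.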
Pf growth 48h – inhibits P. falciparum growth in the first generation, 48 h. P. falciparum luciferase growth in erythrocytes, 48 h. 5.9% of 310,000 active. Potency, µM (doses to about 28.7 µM), for the others: at the top dose activity change, negative = inhibition, hits mostly inhibitors; note: potency is the fitted concentration of half-maximal effect
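Read-out is firefly luciferase luminescence from an integrated reporter in P. falciparum, so falling signal marks reduced parasite growth. Infected erythrocytes were at 2% hematocrit and 0.1% parasitemia (final) in Albumax-supplemented RPMI 1640.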
LASV entry inh – inhibitors of Lassa virus binding or cell entry | Potency, µM (series often up to 37.9 µM), for inactives: at the top dose activity change, negative = inhibition, usual class: inhibitors | AID 540256 | 1.2% of 300,000 active | Lassa virus pseudotype entry inhibition, cell reporter; calls by dose curve; tested in HEK293 cells; note: potency is the fitted concentration of half-maximal effect; nearly all actives have a fitted effect of over 50% in size
Pf growth 96h – inhibits malaria parasite growth, 96 h; Potency, µM (highest dose often 28.7 µM), inactives show top-dose activity change, negative = inhibition, usual class: inhibitors; AID 504834; P. falciparum luciferase reporter growth, 96 h; 6.9% of 320,000 active; note: potency is the fitted concentration of half-maximal effect
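96 h incubation, 37 C, 5% CO2, of luciferase-reporter P. falciparum-infected RBCs (2% hematocrit, 0.05% parasitemia final) with test compounds; endpoint luminescence.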
Active calls of the source: *; ? = inconclusive; . = no result given; [ ] = remark or other dose. Hits are enriched below; roughly 14% of the tested compounds scored in any of these assays. Unless noted, calls come from the whole dose curve; as a rule, active = well fitted inhibition curve with a large enough effect; inconclusive = small, poorly fitted or top-dose-only effect, or another doubt; inactive = no such curve, though single readings can be large or run the other way. % is set by controls: 0 for no effect and ±100 for the full control effect.

SMILES | HCMV antiviral | MARV entry inh | HCV inhibitor | Pf growth 48h | LASV entry inh | Pf growth 96h
NC(=O)Cc1ccc(C(=O)CSc2nnc(-c3ccncc3)n2C2CC2)s1 | -22.3 | 8.0%[46.1 µM] | -0.9% | . | 2.9%[46.1 µM] | .
Cc1ccc(-n2ncc3c2CCCC3NC(=O)CCCN2CCCCC2=O)cc1C (stereo not drawn) | 6.5 | ? | ? | -6.3% | 17.3% | 13.1µM*
Cc1cc(C)cc(C(=O)n2cnnc2N)c1 | 35.4 | 7.2% | 10.4% | 0.0% | ? | .
FC(F)(F)c1nc(N2CCCC2)ncc1-c1nnnn1-c1ccccc1 | -71.7* | -15.8% | 11.2µM* | 0.9% | -0.7% | 33.3%
CC1=C(C(=O)N2CCCC(C(=O)c3cccc(C(F)(F)F)c3)C2)OCCO1 (stereo not drawn) | ? | . | -25.7% | ? | . | 13.1µM*
C[C@H](CO)N1C[C@H](C)[C@H](CN(C)C(=O)c2ccccc2)Oc2cc(Br)ccc2S1(=O)=O | -20.4 | . | . | . | . | .
CCCOc1ccc(CSC(=N)N)cc1C(=O)OC | 23.7 | -16.2% | -23.7% | ? | -13.0% | ?
CCN(CC)S(=O)(=O)c1ccc(C(=O)Nc2ccc(OCC(=O)N3CCOCC3)cc2)cc1 | -24.7 | -2.2% | 9.9% | ? | -1.9% | 0.37µM*
CCN(CC)C(=O)Oc1ccccc1NC(C)=O | -7.6 | 26.7% | 3.3% | 7.8% | -17.7% | 9.28µM*
CN(C)S(=O)(=O)c1cc(NC(=O)c2ccc(-n3ccnc3)c([N+](=O)[O-])c2)ccc1Cl | -71.0* | ? | ? | 8.28µM* | ? | ?
CCOC(=O)c1cc(-c2ccncc2)nc2c1c(C)nn2C | -3.2 | ? | ? | . | -17.2% | 3.29µM*
COc1ccc(C(=O)N/N=C/c2ccc(OC)c(OS(=O)(=O)c3ccccc3)c2)cc1 | ? | ? | 10µM* | ? | ? | ?
Cc1cc2ccccn2c1C(=O)c1ccc(C#N)cc1 | -80.5* | -6.6%[46.1 µM] | -21.0% | -13.1% | ? | -15.7%
Cc1ccc(/C=N/NC(=O)c2c(C)nc3ccc(Br)cn23)cc1 | -30.0 | . | 11.0% | 8.2% | . | -94.1%
Cc1sc(NC(=O)c2ccco2)c(CN2CCN(c3ccc(F)cc3)CC2)c1C | -36.9 | ? | ? | . | 2.5% | 3.1%
CC1C/C(=C/c2ccccn2)C(=O)/C(=C/c2ccccn2)C1 (stereo not drawn) | . | ? | 2.24µM* | 2.62µM* | 3.98µM* | ?
COc1ccc(Cl)cc1NC(=O)CN(C)C(=O)c1cc(-c2ccncc2)nc2ccccc12 | 22.3 | ? | -25.6% | 9.28µM* | 1.2%[46.1 µM] | 5.22µM*
Cc1ccccc1C(=O)N1CCC(C(=O)N(C)CCOc2ccccc2)CC1 | ? | 4.5% | . | ? | -14.1% | -10.4%
CCCn1nc(NC(=O)c2ccco2)c2cc3ccccc3nc21 | 4.0 | ? | 35.5µM* | 8.2% | ? | ?
Cc1[nH]n2c(=O)cc(-c3ccc(Cl)cc3)nc2c1-c1ccccc1 | -106.8* | 11.2µM* | . | . | 2.51µM* | .
CC(C)n1c(O)c(N=NC(=O)CNC(=O)Cc2ccc(Cl)cc2)c2ccccc21 | -20.5 | . | ? | -10.3% | . | -18.1%
C/C(=N\N=C(N)N)c1cccc([N+](=O)[O-])c1 | -29.1 | -29.9% | 0.1% | 7.4% | 18.4% | ?
O=C(COc1ccccc1[N+](=O)[O-])N(Cc1ccco1)c1ccccn1 | 49.0 | 33.9%[46.1 µM] | . | . | ? | .
Cc1nnc(C)c2c(C)n(Cc3ccc4c(c3)OCO4)c(C)c12 | ? | -9.9% | 4.47µM* | ? | -2.3% | ?
C=CCNc1ccc2c(c1)OC[C@@H](CC(C)C)NS2(=O)=O | -22.5 | . | . | . | 8.8%[46.1 µM] | .
SMILES | HCMV antiviral | MARV entry inh | HCV inhibitor | Pf growth 48h | LASV entry inh | Pf growth 96h
COc1ccc(C2=C(N3CCN(c4cccc(C)c4C)CC3)c3ccccc3C2=O)cc1 | 37.1 | -21.1%[46.1 µM] | . | . | -9.0%[46.1 µM] | .
COc1cc(C(=O)O/N=C(\N)Cc2ccc([N+](=O)[O-])cc2)cc(OC)c1OC | ? | 2.51µM* | ? | ? | 3.16µM* | ?
CCN(CC)CCNc1ccc(C)c2sc3ccc(O)cc3c(=O)c12 | -96.9* | 2.24µM* | ? | . | ? | .
Cc1ccccc1OCc1ccc(-c2nc(C#N)c(N3CCN(c4ccccc4)CC3)o2)o1 | 24.4 | ? | . | . | 1.8%[46.1 µM] | .
CCC(CO)Oc1cc(NCc2cccc(OC)c2)c2ncn(C(C)C)c2c1 (stereo not drawn) | -4.7 | . | 2µM* | . | . | .
CCC(C)c1ccccc1N1CC(C(=O)Nc2ccc(N3CCOCC3)cc2)CC1=O (stereo not drawn) | -18.6 | -0.7% | 10.1% | -25.6% | 9.0% | ?
CSc1ccc(NS(=O)(=O)c2ccc(-n3cnnn3)cc2)cc1 | -4.5 | 9.0% | 4.2% | ? | 13.0% | ?
CCN1C(=O)CC(=O)N(CC)C1=S | 10.2 | . | . | . | . | .
COc1ccc(CNCc2ccco2)cc1OCc1ccccc1 | 17.5 | -27.5% | 8.4% | 71.7% | -7.6% | 68.3%
CCOC(=O)N/N=C1/C[C@@H](O)[C@@H](O)[C@@H]2[C@@H]3C(=O)N(Cc4ccc5c(c4)OCO5)C(=O)[C@H]3CC[C@@H]12 | . | -22.0%[14.2 µM] | . | . | . | .
CC(=O)Nc1ccc(S(=O)(=O)Nc2ccc(Cc3ccncc3)cc2)cc1 | ? | ? | -18.1% | 26.2% | ? | 55.7%
O=C1NC(Cc2ccc(O)cc2)c2nc3cc(Cl)ccc3c(=O)n2-c2cc(Cl)ccc21 (stereo not drawn) | -19.7 | . | 25.1µM* | . | . | .
COc1cccc2c1Oc1ncccc1N(C(=O)CCC(=O)NC(C)C)C2 | -0.1 | . | . | . | -3.3%[46.1 µM] | .
COc1ccccc1NS(=O)(=O)c1cccc(C(=O)NC2CCN(Cc3ccccc3)CC2)c1 | . | ? | ? | 10.4µM* | -28.1% | 3.7µM*
NCc1csc(Nc2ccc(C(=O)c3ccccc3)cc2)n1 | 5.1 | . | . | . | . | .
CCOC(=O)c1cnc2c(ccc3ccccc32)c1Nc1cccc(Cl)c1 | 29.9 | . | . | . | 18.5%[46.1 µM] | .
CC(C)C(=O)N1c2nc(C(C)C)nn2C2(CCCCC2)[C@@H]2CCCC[C@@H]21 | 6.3 | -8.2%[46.1 µM] | . | . | 2.5%[46.1 µM] | .
COc1ccc(-c2oc3ccc(-c4cc(OC)c(OC)c(OC)c4)cc3c2C(=O)c2ccc(OC)nc2)cc1 | -99.0* | . | 48.4% | ? | . | ?
CCCN(CCC)S(=O)(=O)c1ccc(C(=O)NCc2ccco2)cc1 | -28.5 | 2.3% | 15.0% | -23.3% | 0.794µM* | -13.3%
CCOc1ccc2c(c1)c(=O)c(C(=O)c1ccc(CC)cc1)cn2CC(=O)Nc1ccccc1C | -13.7 | 0.1%[46.1 µM] | . | . | -12.2%[46.1 µM] | .
O=C(NC[C@H]1CCCO1)c1cccc2c1C(=O)c1ccc(-c3ccc(F)cc3OCc3ccccc3)cc1S2(=O)=O | -34.1 | . | 10µM* | . | . | .
